From PubChem BioAssay
AMA1-RON2 inh: disrupts binding of P. falciparum AMA1 to RON2; AlphaScreen AMA1-biotinylated RON2 peptide binding; Potency, µM (top dose mostly 58.2 µM), for the others: top-dose activity change, negative = inhibition, actives largely listed as inhibitors; 360,000 tested, 0.2% active; AID 720542;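 further: potency means the concentration at half of the fitted maximal effect; 0% = vehicle wells and -100% = peptide control; nearly all actives have a fitted effect of over 45% in size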
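AMA1 (3D7) with his tag at 25 nM final met compounds first, then biotinylated RON2 peptide at 25 nM; detection used donor plus acceptor beads, 10 µg/mL apiece, read by AlphaScreen after 30 min at room temperature.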
Cycloheximide cs: counter-screen hit for Shiga toxin inhibitors, cycloheximide. cell reporter, cycloheximide protein synthesis inhibition counterscreen. max response, %. 300,000 tested, 12% active; in the data active means max response mostly above about 13%, no sharp cut-off; inactive means mostly below about 14%; further: read at 38.3 µM for the half of the compounds with a filed dose; 0% is about no effect
Pf growth 48h: P. falciparum growth inhibition at 48 hours (one generation); 310,000 tested, 5.9% active; Potency, µM (highest dose often 28.7 µM), for the others: at the top dose activity change, negative = inhibition, hits mostly inhibitors; AID 504832; P. falciparum luciferase growth in erythrocytes, 48 h; further: potency means the concentration at half of the fitted maximal effect; on the % scale 0 is the no-effect control and ±100 the full control effect
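Here the parasites carry a stable luciferase gene and grow inside erythrocytes in Albumax-based RPMI medium with compound for one erythrocytic cycle. Activity is scored as loss of luminescent signal.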
Pf growth 96h: P. falciparum growth inhibition at 96 hour, primary screen for plastid delayed-death inhibitors | Potency, µM (top dose mostly 28.7 µM), inactives show top-dose activity change, negative = inhibition, hits mostly inhibitors | 320,000 tested, 6.9% active | AID 504834 | P. falciparum luciferase reporter growth, 96 h; further: potency means the concentration at half of the fitted maximal effect; on the % scale 0 is the no-effect control and ±100 the full control effect
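Compounds incubated with erythrocytes infected by luciferase-expressing P. falciparum (2% hematocrit, 0.05% parasitemia final) for 96 hours, 37 C in 5% CO2. Growth inhibition scored as decreased luciferase luminescence.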
HCV inhibitor: inhibitors of hepatitis C virus infection; 340,000 tested, 3.4% active; Huh7.5.1 HCVcc-Cre infection, luciferase reporter, 44 h; Potency, µM (series often up to 41.8 µM), for inactives: at the top dose activity change, negative = inhibition, hits mostly inhibitors; further: potency means the concentration at half of the fitted maximal effect; on the % scale 0 is the no-effect control and ±100 the full control effect
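Infectious HCVcc-Cre (~0.5 moi) was added to cells just after compound, with cells seeded 4 h earlier at 1,000 per well. Luciferase activity after 44 h culture reported infection; substrate was incubated 15 min at room temperature before reading.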
Shiga inhibitor: blocks Shiga toxin action in Vero cells; Vero cells, Shiga toxin protein synthesis inhibition reporter; inhibition, % at 38.7 µM; 290,000 tested, 9.2% active; in the data active means inhibition mostly above about 28%, no sharp cut-off; inactive means mostly below about 43%; further: 0% is about no effect
* = called active by the depositor; [ ] = another dose, or the depositor's remark. Rows were chosen to be rich in hits. Some 21% of all compounds tested hit in one or more screens of this group. Unless noted, the call rests on the fitted dose curve; in most records, active means well fitted curve in the direction sought with a large enough effect; inconclusive means small, poorly fitted or top-dose-only effect, or another doubt; inactive means no such curve, though single readings can be large; an effect the other way counts as inactive or inconclusive.

For COc1ccc(/C=C/C(=O)Oc2cc(C)[nH]c(=O)c2[N+](=O)[O-])cc1OC the results were AMA1-RON2 inh 50%, Cycloheximide cs 59*, Pf growth 48h -5%, Pf growth 96h 7%, HCV inhibitor 3% and Shiga inhibitor 164*.
COc1cccc2c1Oc1ncccc1N(C(=O)CCC(=O)NCc1ccccc1F)C2 was read as AMA1-RON2 inh -1%, Cycloheximide cs -2, Pf growth 48h -14%, Pf growth 96h 12µM*, HCV inhibitor 6% and Shiga inhibitor -3.
Screening Cc1ccccc1NN=Nc1nc2c([nH]1)c(=O)n(C)c(=O)n2C returned AMA1-RON2 inh 9%, Cycloheximide cs -3, Pf growth 48h 18%, Pf growth 96h 28%, HCV inhibitor -1% and Shiga inhibitor -5.
`CCOC(=O)c1c(-c2ccc(OC)cc2)csc1NC(=O)CSc1ncnc2sccc12` gave AMA1-RON2 inh -1%, Cycloheximide cs -2, Pf growth 48h inconclusive, Pf growth 96h 5.2µM*, HCV inhibitor inconclusive and Shiga inhibitor -13.
Screening CSc1ccccc1C(=O)NC1CCCc2ccccc21 (stereo not drawn) returned AMA1-RON2 inh -5%, Cycloheximide cs -3, Pf growth 48h -13%, Pf growth 96h inconclusive, HCV inhibitor -12% and Shiga inhibitor -8.
`O=C(CCc1nnc(CCCc2ccccc2)o1)N1CCCCCC1` gave AMA1-RON2 inh -3%, Cycloheximide cs 32*, Pf growth 48h -1%, Pf growth 96h -8%, HCV inhibitor 1% and Shiga inhibitor 87*.
Cc1nnc2sc(SCC(=O)N3CCCCC3)nn2c1=O was read as AMA1-RON2 inh 15%, Cycloheximide cs 1, Pf growth 48h 2.6µM*, Pf growth 96h 0.83µM*, HCV inhibitor 8% and Shiga inhibitor 16.
`Nc1c(C(=O)NCCN2CCOCC2)c2nc3ccccc3nc2n1CCc1ccccc1F` gave AMA1-RON2 inh 46%, Cycloheximide cs -3, Pf growth 48h inconclusive, Pf growth 96h 13µM*, HCV inhibitor inconclusive and Shiga inhibitor -12.
`O=S(=O)(N/N=C\c1ccc(-c2ccccc2Cl)o1)c1ccccc1` gave AMA1-RON2 inh -3%, Cycloheximide cs -1, Pf growth 48h 7%, Pf growth 96h -6%, HCV inhibitor inconclusive and Shiga inhibitor 19.
For CCOC(=O)c1c(C)[nH]c(C(=O)OCC(=O)N2c3ccccc3CC2C)c1C (stereo not drawn) the results were AMA1-RON2 inh 11%, Cycloheximide cs -6, Pf growth 48h inconclusive, Pf growth 96h inconclusive, HCV inhibitor 10µM* and Shiga inhibitor -12.
CCCOc1ccc(/C=C/C(=O)N2CCOCC2)cc1 was read as AMA1-RON2 inh -4%, Cycloheximide cs 56*, Pf growth 48h 78%, Pf growth 96h -4%, HCV inhibitor 1% and Shiga inhibitor 61*.
For CC(C)CCN1CCN(Cc2nc(-c3ccc(F)cc3)cs2)CC1CCO (stereo not drawn) the results were AMA1-RON2 inh -9%, Cycloheximide cs 1, Pf growth 48h inconclusive, Pf growth 96h 12µM*, HCV inhibitor 1% and Shiga inhibitor -8.
For CC(=O)C(Sc1nc(N(C)C)nc(N(C)C)n1)C(=O)Nc1ccccc1 (stereo not drawn) the results were AMA1-RON2 inh 0%, Cycloheximide cs 12, Pf growth 48h -14%, Pf growth 96h -4%, HCV inhibitor 6% and Shiga inhibitor 27.
Cc1nn(-c2ccccc2)c2sc(C(=O)NCCN3CCOCC3)cc12 was read as AMA1-RON2 inh -12%, Cycloheximide cs 3, Pf growth 48h inconclusive, Pf growth 96h 3.7µM*, HCV inhibitor 2.2µM* and Shiga inhibitor -14.
`CCc1ccc([C@@H]2C[C@H]3[C@@H](CN2S(=O)(=O)c2ccc(C)cc2)C(=O)C[C@@H](c2ccc(Cl)cc2)N3S(=O)(=O)c2ccc(C)cc2)cc1` gave AMA1-RON2 inh -4%.
Screening O=C(Cn1nc(C(=O)O)c2ccccc2c1=O)Nc1ccc(Cl)c(S(=O)(=O)N2CCOCC2)c1 returned AMA1-RON2 inh -12% and HCV inhibitor -8%.
O=C(Nc1ccc(C(=O)N2CCCCC2)cc1)c1ccccc1 was read as AMA1-RON2 inh 15% and HCV inhibitor -5%[8.37 µM].
For CCCNC(=O)C1(C)CCCN(Cc2cc(-c3ccccc3)n(C)n2)C1 (stereo not drawn) the results were AMA1-RON2 inh 13%.
Screening COC(=O)c1cc(NS(=O)(=O)c2ccc(C)c3ccccc23)ccc1N1CCOCC1 returned AMA1-RON2 inh -22%, Cycloheximide cs 11, Pf growth 48h 7%, Pf growth 96h -24%, HCV inhibitor 22µM* and Shiga inhibitor -9.
`O=C(CSc1nnc(NC(=O)c2ccccc2Cl)s1)Nc1ccc2c(c1)oc1ccccc12` gave Cycloheximide cs 34*, Pf growth 48h 108%, Pf growth 96h inconclusive, HCV inhibitor 9% and Shiga inhibitor 54*.
Screening COc1ccc(N(C(=O)c2ccco2)C(C(=O)NC2CCCCC2)c2cccs2)cc1OC (stereo not drawn) returned AMA1-RON2 inh -4%, Cycloheximide cs -2, Pf growth 48h inconclusive, Pf growth 96h 85%, HCV inhibitor 5% and Shiga inhibitor -6.
For C=CCN1C(=O)/C(=C/c2ccc3c(c2)CCCN3CCC)C(=O)NC1=S the results were AMA1-RON2 inh 6%, Cycloheximide cs 11*, Pf growth 48h 22%, Pf growth 96h 40%, HCV inhibitor -8% and Shiga inhibitor 2.
For c1ccc2c(c1)-c1nc3ccccc3cc1C2N1CCCCC1 (stereo not drawn) the results were AMA1-RON2 inh -2%.
For CCCCC(=O)NNC(=O)N1c2ccccc2Sc2ccccc21 the results were AMA1-RON2 inh 72%, Cycloheximide cs -5, Pf growth 48h -38%[0.00184 µM], Pf growth 96h -1%, HCV inhibitor 15% and Shiga inhibitor -5.
COc1ccc(C(=O)/C=C/Nc2cccc(C)n2)cc1OC was read as AMA1-RON2 inh 2%, Cycloheximide cs 65*, Pf growth 48h -35%, Pf growth 96h 153%, HCV inhibitor inconclusive and Shiga inhibitor active.
For CCCCCC(O)(c1ccccc1)C(CN1CCOCC1)c1ccccc1 (stereo not drawn) the results were AMA1-RON2 inh -12%, Cycloheximide cs -3, Pf growth 48h 2.6µM*, Pf growth 96h 0%, HCV inhibitor inconclusive and Shiga inhibitor -1.
For CC1Oc2cc3c(-c4c(O)cc(O)c5c(O)c6c(cc45)OC(C)C(C)C6=O)c(O)cc(O)c3c(O)c2C(=O)C1C (stereo not drawn) the results were AMA1-RON2 inh -15%, Cycloheximide cs 7, Pf growth 48h 0.37µM*, Pf growth 96h 0.52µM*, HCV inhibitor inconclusive and Shiga inhibitor -3.
Screening COc1cc(/C=N/NC(=O)COc2ccc(C)cc2)ccc1OC(=O)c1cccs1 returned AMA1-RON2 inh -4%, Cycloheximide cs 16*, Pf growth 48h 9%, Pf growth 96h 13%, HCV inhibitor 29% and Shiga inhibitor 13.
